Assay results as given in PubChem BioAssay (NCI).
Values joined by “and” are separate entries in the source; they are usually repeats but may differ in a detail not shown here. Identical values can stand only once. About 83,000 compounds went through this panel and 20% of them were active in at least one assay; those are over-represented in the sample as a whole.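 Results are percent growth after 48 hours of single-concentration exposure. 100 means growth as in untreated cells, lower positive values show inhibition; negative values down to -100 show cell death.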 Active and inactive are the calls of the source. Rule for the calls: active = growth percent below 10; inactive = the rest.

Each molecule was assayed on MDA-MB-468 breast (assay: NCI-60 one-dose screen, 48 h (100 = growth as untreated, 0 = no growth, -100 = all killed)). Conditions: 10 µM unless noted.
For `COc1cccc(-c2cc(-c3cccs3)c(C#N)c(=O)[nH]2)c1`, the growth was 107% (inactive).
In the case of `OCc1nnn(-c2ccccc2)c1CO`, the growth is reported as 125% (inactive).
For `CSc1nn2c(-c3cc4cc(Br)ccc4oc3=O)ccnc2c1C#N`, the growth was 109% (inactive).
In the case of `CCOC(=O)[C@H](CSSc1ncnc2cc[nH]c12)NC(=O)[C@@H](C)c1ccc2cc(OC)ccc2c1`, the growth is reported as 5.8% (active).
`CN(C)[C@@H]1C(=O)C(C(N)=O)=C(O)[C@@]2(O)C(=O)C3=C(O)c4c(O)cc(CN5CCc6ccccc6C5)c(Cl)c4C[C@H]3C[C@@H]12` was tested, and the growth was -46.8% (active).
With `S=CN1CCCCC1` the growth was 93% (inactive).
In the case of `O=C(CSc1nnc(-c2ccc3nc(-c4ccccc4)[nH]c3c2)o1)Nc1ccc(C(=O)/C=C/c2ccccc2)cc1`, the growth is reported as 112% (inactive).
For `Nc1cc2c(cc1N)-c1ccccc1C2`, the growth was 89.4% (inactive) and 97.8% (inactive).
With `CC(C)c1ccc(S(=O)(=O)NC(=O)NC2CCCC2)cc1` the growth was 96.2% (inactive).
For `CN(C)N1C(=O)c2c(Cl)c(Cl)c(Cl)c(Cl)c2C1=O`, the growth was 96.1% (inactive).
`Oc1ccc(Cl)cc1CNc1nc2ccccc2[nH]1` was tested, and the growth was 102% (inactive).
With `Nc1ncc(-c2ccc3ncnc(N4CCc5cc(F)c(F)cc54)c3c2)cn1` the growth was 4.19% (active).
For `O=C1c2cc(Cl)ccc2S(=O)(=O)c2c(NCCCNCCO)nc3ccccc3c21`, the growth was -14.1% (active).
For `CC(=O)Oc1ccc(Nc2c3ccccc3nc3ccccc23)cc1`, the growth was -25.6% (active).
In the case of `CC1CCN(C(=O)OCc2nc3nc(Cl)nc(N4CCOCC4)c3[nH]2)CC1`, the growth is reported as -59.5% (active).
For `COC1=CC(c2ccc[nH]2)=N/C1=C\c1[nH]c(C)c(C(=O)OCc2ccccc2)c1C`, the growth was -83.2% (active).
For `Cc1cc(CSc2ccccc2C(=O)N2CC=C(c3ccccc3)CC2)on1`, the growth was 94.2% (inactive).
In the case of `COCCNC1=C(Cl)C(=O)c2ccccc2C1=O`, the growth is reported as 76.8% (inactive).
With `O=C(c1ccc(O)cc1)[C@@H]1CN[C@@]2(C(=O)Nc3ccccc32)[C@H]1c1ccc(F)cc1` the growth was 97.5% (inactive).
With `Clc1cc2c(nn1)Nc1ccccc1S2` the growth was 96.9% (inactive).
For `COc1ccc(/C=C2\N=C(Nc3ccccc3)N(NC(=O)c3ccccn3)C2=O)cc1`, the growth was 97.2% (inactive).
For `N#CC1C(=N)Cc2ccccc2-c2ccccc21` (centres undefined), the growth was 9.26% (active).
`O=S(=O)(NCCCNc1nccc(-n2cnc3ccccc32)n1)c1ccc(F)cc1` was tested, and the growth was 50.2% (inactive).
`COc1cc(-c2cc(C(=O)N3CCN(C(=O)c4ccccc4NCc4cccs4)CC3)nc3cc(-c4ccccc4)nn23)cc(OC)c1OC` was tested, and the growth was 64.6% (inactive).
`Cc1c(Cc2ccccc2)c(=O)oc2c(C)c(OCC(=O)n3nc(C#N)cc3N)ccc12` was tested, and the growth was 114% (inactive).
In the case of `Cc1nn(-c2nc3ccccc3[nH]2)c2c1C(c1ccc(O)cc1)CC(=O)N2` (centres undefined), the growth is reported as 92.8% (inactive).
`COc1cc(NS(C)(=O)=O)ccc1Nc1c2ccc(Cl)cc2nc2c(OC)cccc12` was tested, and the growth was -34.1% (active).
With `CSc1oc(C)nc1[P+](c1ccccc1)(c1ccccc1)c1ccccc1` the growth was -4.41% (active).
For `O=C1NCN(c2ccccc2)C12CCN(CCCC(c1ccc(F)cc1)c1ccc(F)cc1)CC2`, the growth was 43% (inactive).
In the case of `CC(C)(C)OC(=O)NCc1cccc(N=C=S)c1`, the growth is reported as 39.4% (inactive).
With `Cc1ccc2c(n1)C(=O)C(Br)=C(CC(C)C)C2=O` the growth was 91.1% (inactive).
In the case of `C=CCOC(=O)C1=C(C)NC2=C(C(=O)CC(C)(C)C2)C1c1ccc(OC)cc1` (centres undefined), the growth is reported as 110% (inactive).
In the case of `COc1ccc2c(c1)c(-c1nc(-c3c[nH]c4c(Cl)nccc34)cs1)cn2C`, the growth is reported as -23% (active).
For `COc1ccc(C2CC(c3ccc(Nc4nc(NCCO)nc(N5CCOCC5)n4)cc3)=Nc3c(N)nc(N)nc3N2)cc1` (centres undefined), the growth was 90.3% (inactive).
For `COC(=O)c1ccc2c(c1)c1c(C)c3cnccc3c(C)c1n2C`, the growth was -38% (active).
With `COc1ccc2c(c1)-c1c(c3cc(OC)ccc3n(CCN(C)C)c1=O)C2=O` the growth was 46% (inactive).
For `COc1cc(-c2nc(-c3ccccc3)c(-c3ccccc3)[nH]2)cc(OC)c1O`, the growth was -49.2% (active).
For `S=C1SCN(Cc2ccccc2)CN1Cc1ccccc1`, the growth was 38.5% (inactive).
In the case of `CN(C)c1ccc(C#Cc2c(F)cccc2Cl)cc1`, the growth is reported as 8.33% (active).
